Bioassay records from PubChem.
The entries come from a sample that favours hits as a whole.
Tg IFNy HTS = blocks Toxoplasma gondii growth in the presence of IFN-gamma; Toxoplasma gondii growth in IFN-gamma-treated host cells; active compounds read low; activity change, negative = inhibition, % (no concentration beside the values); 69,000 tested, 3.8% active; in the data active = activity change below about -70%, passing the limit was not always enough;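 note: host cells are HeLa cells infected with Toxoplasma gondii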
Active calls of the source: *.

CSc1ccc(C2c3[nH]c4ccccc4c3CCN2C(=O)c2cccc(C)c2)cc1 (centres undefined) was read as Tg IFNy HTS -115*.
Screening CCOc1ccc(C2c3[nH]c4ccccc4c3CCN2C(=O)c2ccc(F)cc2)cc1 (centres undefined) returned Tg IFNy HTS -89*.
Screening CCOc1ccc(C(=O)NC2CCN(S(=O)(=O)c3ccccc3)CC2)cc1 returned Tg IFNy HTS -84*.
Cc1ccc(CN2CCC3(CCC(=O)N3Cc3ccccc3)CC2)s1 was read as Tg IFNy HTS 54.
For CN(C)S(=O)(=O)c1ccc2c(c1)cc(C(=O)NCCc1ccccc1)n2Cc1ccncc1 the results were Tg IFNy HTS 69.
For CC(=O)c1ccc2c(c1)N(CCCN1CCC(CCO)CC1)c1ccccc1S2 the results were Tg IFNy HTS -34.
Screening COc1cncc(C(=O)Nc2ccc(Cl)cc2)c1 returned Tg IFNy HTS 30.
`CCOc1ccc(CNC(=O)c2nc(Nc3ccccc3)c3ccccc3n2)cc1` gave Tg IFNy HTS -52.
For Cc1nn(Cc2nnc(SCc3c(F)cccc3Cl)n2C)c(C)c1Br the results were Tg IFNy HTS -24.
O=C(Nc1ccccc1C(=O)N1CCOCC1)C1c2ccccc2Oc2ccccc21 was read as Tg IFNy HTS 9.
`Cc1ccc(OCC(=O)N2CCOCC2c2csc(C)n2)cc1` (centres undefined) gave Tg IFNy HTS 7.
For C=CCc1cc(C(=O)N2CC[C@H](O)[C@@H](O)C2)ccc1OC the results were Tg IFNy HTS -2.
CCOc1ccccc1-c1nc(CSc2nc3c(=O)[nH]cnc3n2-c2ccc(C)cc2)c(C)o1 was read as Tg IFNy HTS 120.
Screening CCOC(=O)c1c(NC(=O)c2c(C)nn(-c3ccccc3)c2Cl)sc(C)c1C returned Tg IFNy HTS -48.
`O=C(c1cccs1)N1CCc2c([nH]c3ccccc23)C1c1ccc(F)cc1` (centres undefined) gave Tg IFNy HTS inactive.
For CCOC(=O)c1c(N)/c(=C\c2ccco2)c2n1C(=O)C(c1ccco1)SC=2C(=O)OC (centres undefined) the results were Tg IFNy HTS 13.
For COc1ccc2[nH]c(=O)c(CNc3c(C)cc[nH]c3=O)cc2c1 the results were Tg IFNy HTS 139.
`Cc1ccc(SCCNS(C)(=O)=O)cc1` gave Tg IFNy HTS 3.
`COc1ccc(C(=O)Nc2ccc(-c3nc(Cn4cc(C)cn4)c(C)o3)cc2)cc1F` gave Tg IFNy HTS 34.
Screening O=C(Nc1ccc(F)cc1)N1C[C@@H]2N[C@H](C1)C2c1ccc(/C=C/c2ccccc2)cc1 (some centres undefined) returned Tg IFNy HTS -43.
For O=C(OCc1ccco1)c1cccc(S(=O)(=O)N2CCOCC2)c1 the results were Tg IFNy HTS 10.
Cc1ccsc1[C@@H]1CCN(C(=O)c2cccc(=O)[nH]2)C[C@H]1O was read as Tg IFNy HTS 1.
For Cc1[nH]c2c(F)cccc2c1CC(=O)N(C)CCc1noc(C(C)C)n1 the results were Tg IFNy HTS -3.
`Cc1nn(Cc2nc(-c3ccc(NC(=O)c4ccc(F)cc4F)cc3)oc2C)c(C)c1C` gave Tg IFNy HTS -101*.
Screening COc1ccc2nc(NC(=O)COc3cccc(C)c3)sc2c1 returned Tg IFNy HTS -2.
For C[C@H](CO)N1C[C@H](C)[C@H](CN(C)C(=O)C2CCCCC2)OCCCC[C@H](C)Oc2ccc(NS(=O)(=O)c3ccccc3)cc2C1=O the results were Tg IFNy HTS -102*.
For Cc1cccc(NC(=O)N2Cc3ccccc3C3(CCN(S(=O)(=O)N(C)C)CC3)C2)c1 the results were Tg IFNy HTS -16.
For CCN1c2cc(C)ccc2-n2cccc2C12CCN(C(=O)Nc1ccc(Br)cc1F)CC2 the results were Tg IFNy HTS 83.
CC(C)CN1C(=O)CCc2cc(NC(=O)c3cc(F)ccc3Cl)ccc21 was read as Tg IFNy HTS -40.
For CCCN1CCN(C(=O)CCn2cnnn2)C(Cc2ccc(-c3ccccc3)cc2)C1=O (centres undefined) the results were Tg IFNy HTS 2.
Screening Cc1noc(C)c1CN1CCc2nnc(CO)n2CC1 returned Tg IFNy HTS -35.
`CCOC(=O)c1cnc(N2CCOCC2)nc1N` gave Tg IFNy HTS 185.
`COCCNC(=O)C(OC(=O)c1cccs1)c1ccccc1F` (centres undefined) gave Tg IFNy HTS -5.
Screening CCc1cc(-c2cccc3ccnn23)ccc1NC(C)=O returned Tg IFNy HTS 7.
`Cc1nc(C(F)(F)F)nc(-c2ccc(S(C)(=O)=O)cc2)c1C` gave Tg IFNy HTS 2.
`Cc1onc(-c2ccc(Cl)cc2)c1-c1ccnc(SCC(=O)c2ccccc2)n1` gave Tg IFNy HTS -72*.
For Nc1ccc(N)c(C(=O)O)c1 the results were Tg IFNy HTS -18.
For CC(C)n1c(CN2CCC3(CCC(=O)N(C)CC3)CC2)nc2ccccc21 the results were Tg IFNy HTS -46.
For CC(C)NC(=O)N1CCC(c2cc3c(ncn3C)c(NCc3ccccc3)n2)CC1 the results were Tg IFNy HTS -46.
c1ccc(-c2nn3c(c2-c2ccnc4cc(OCCN5CCOCC5)ccc24)CCC3)nc1 was read as Tg IFNy HTS -78*.
`CCCC(=O)N1CCCC1c1nc(Nc2ccccc2)cc(-c2ccncc2)n1` (centres undefined) gave Tg IFNy HTS -20.
`CC(=O)O[C@H]1C(=O)[C@@]2(C)[C@H]([C@H](OC(=O)c3ccccc3)[C@]3(O)C[C@H](OC(=O)[C@H](O)C(NC(=O)c4ccccc4)c4ccccc4)C(C)=C1C3(C)C)[C@]1(OC(C)=O)CO[C@@H]1C[C@@H]2O` (some centres undefined) gave Tg IFNy HTS -96*.
Screening COc1ccccc1CNC(=O)c1nc(-c2ccc(C)cc2)n2c1CCCCC2 returned Tg IFNy HTS -115*.
Screening CC(=O)Nc1ccc(NC(=O)c2nc(-c3ccc(C)cc3)n3c2CCCCC3)cn1 returned Tg IFNy HTS -99*.
Screening CCO[C@H]1CC[C@@H]2[C@@H]1OCCN2C(=O)c1cc2cc(Cl)ccc2o1 returned Tg IFNy HTS 0.
For CC1(C)[C@@H](O)CC[C@]2(C)[C@H]3C(=O)C=C4[C@@H]5C[C@@](C)(C(=O)O)CC[C@]5(C)CC[C@@]4(C)[C@]3(C)CC[C@@H]12 the results were Tg IFNy HTS 10.
Screening CN(C)C(=O)N1CCO[C@H]2[C@@H](Oc3cccnc3)CC[C@H]21 returned Tg IFNy HTS 20.
O=S(=O)(Oc1cccnc1)c1cccc2nonc12 was read as Tg IFNy HTS 42.
Screening Cn1c(=O)c(C(=O)Nc2cnn(Cc3cccc(F)c3)c2)nc2ccccc21 returned Tg IFNy HTS -17.
For Cc1nc(CN(C)C(=O)CCn2nnc3ccccc32)no1 the results were Tg IFNy HTS 7.
CCOC(=O)c1ccc(NC(=O)N2CCC3(CC2)c2cccn2-c2ccc(C)cc2N3CC)cc1 was read as Tg IFNy HTS -46.
`CCN1C(=O)C(c2ccccc2)CC12CCN(S(C)(=O)=O)CC2` (centres undefined) gave Tg IFNy HTS 60.
`CC(C)N1CC2(CCN(Cc3cccnc3)CC2)CC1COCC1CC1` (centres undefined) gave Tg IFNy HTS -4.
Screening O=C(CC1CC2CCC1C2)Nc1ccc(NC(=O)c2ccccn2)cc1 (centres undefined) returned Tg IFNy HTS 99.
`COc1ccc2c3c([nH]c2c1)[C@H](CO)N(S(C)(=O)=O)CC31CCN(CC2CCCC2)CC1` gave Tg IFNy HTS 130.
CCOC(=O)c1c(CSC2CCCCC2)oc2ccc(O)cc12 was read as Tg IFNy HTS -104*.
For CC(=O)N1CCO[C@H]2CN(c3cccc(F)c3)CC[C@@H]2C1 the results were Tg IFNy HTS 253.
CCc1ccccc1S(=O)(=O)NCC(c1cccnc1)c1cn(C)c2ccccc12 (centres undefined) was read as Tg IFNy HTS -83*.
For CC1CCN(c2ncnc3c2cnn3CC(=O)Nc2ccc3c(c2)OCCO3)CC1 the results were Tg IFNy HTS 160.
For CCOc1ccc(S(=O)(=O)N(C)Cc2nc(-c3ccc(C)cc3)oc2C)cc1 the results were Tg IFNy HTS 3.
